The values below come from patent publication US20060069055, “Delivery of polynucleotides” (published 2006).

The target of the test is NF-kB p65/p50 heterodimer (Homo sapiens, UniProt Q04206;P19838 Q04206:1-551,P19838:1-433). Put plainly: EMSA; Table 3 gives 58 for PO. Particulars: protein: extract; tags: nuclear extract of LPS-stimulated THP-1 cells; dsDNA, one strand shown. The source says: The EMSA assay was employed to characterize oligonucleotide decoys for the NF-κB transcription factor. […] Using the above modified oligonucleotides to compete for binding for the above-mentioned NF-κB family members, it was possible to compare the binding affinity of these oligonucleotides against the high affinity radiolabeled probe and each other. This assay has also enabled the design of a decoy which selectively binds particular members of the NF-κB family. By using increasing concentrations of various oligonucleotides, it was observed that, by deleting or changing targeted residues in the binding site, it was possible to specifically decrease the binding of the decoy molecule to p50/p50 homodimers, while retaining the affinity for p65/p50 and cRel/p50 heterodimers.
NF-kB p65/p50 heterodimer, sequence (Q04206 whole entry, chain 1 of 2): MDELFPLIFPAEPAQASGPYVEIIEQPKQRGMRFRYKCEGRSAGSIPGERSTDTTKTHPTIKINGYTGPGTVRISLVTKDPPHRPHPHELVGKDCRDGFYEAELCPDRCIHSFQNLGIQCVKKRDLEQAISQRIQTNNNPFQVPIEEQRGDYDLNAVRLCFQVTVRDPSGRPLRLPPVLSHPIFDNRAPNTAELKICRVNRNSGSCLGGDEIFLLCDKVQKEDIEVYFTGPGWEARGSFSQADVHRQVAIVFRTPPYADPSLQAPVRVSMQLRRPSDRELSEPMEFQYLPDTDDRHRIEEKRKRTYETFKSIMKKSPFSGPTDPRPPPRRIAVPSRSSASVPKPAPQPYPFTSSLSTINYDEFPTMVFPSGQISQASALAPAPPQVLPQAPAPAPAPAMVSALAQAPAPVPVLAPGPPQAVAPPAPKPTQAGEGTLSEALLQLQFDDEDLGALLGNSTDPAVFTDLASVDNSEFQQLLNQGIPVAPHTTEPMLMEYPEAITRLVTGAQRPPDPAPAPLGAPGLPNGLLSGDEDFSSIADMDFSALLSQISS
NF-kB p65/p50 heterodimer, sequence (P19838 1-433, chain 2 of 2): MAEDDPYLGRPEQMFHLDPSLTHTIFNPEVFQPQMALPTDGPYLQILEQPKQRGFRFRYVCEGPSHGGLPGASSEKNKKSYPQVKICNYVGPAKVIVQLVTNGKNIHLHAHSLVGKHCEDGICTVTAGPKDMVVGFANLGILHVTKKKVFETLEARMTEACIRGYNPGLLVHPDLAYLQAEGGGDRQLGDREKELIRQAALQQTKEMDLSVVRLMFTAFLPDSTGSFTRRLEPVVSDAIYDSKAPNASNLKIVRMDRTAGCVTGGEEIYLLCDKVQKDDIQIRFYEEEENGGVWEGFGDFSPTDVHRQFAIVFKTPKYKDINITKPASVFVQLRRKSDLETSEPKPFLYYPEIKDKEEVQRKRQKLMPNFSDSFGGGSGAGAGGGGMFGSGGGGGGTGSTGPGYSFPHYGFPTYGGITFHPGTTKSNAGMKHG
The NF-κB gel shift assays (EMSA) were performed as follows. A double-stranded oligonucleotide containing a consensus NF-κB binding site (5′ […].GGC 3′) (SEQ ID NO: 26) was end-labeled with γ³²P-ATP using T4 Polynucleotide Kinase (Promega). […] The dried gels were imaged and quantitated using a Typhoon 8600 Phosphorlmager (Amersham) and ImageQuant software. […]
AGTTGAGGACTTTCCAGGC returned an IC50 of 62.4 fold molar excess.
